Laboratory results taken from PubChem BioAssay (NCATS).
“And” between values parts separate entries of the source, which are not always exact repeats. Identical values can stand only once. Values without a mark were called inactive. Calls come from the whole dose curve; as a rule, active = well fitted activation curve with a large enough effect; inconclusive = small, poorly fitted or top-dose-only effect; inactive = flat fitted curve, though single readings scatter.

What follows are compounds tested against Peroxisome proliferator-activated receptor alpha (Homo sapiens) (UniProt Q07869) (assay: qHTS assay for small molecule agonists of the peroxisome proliferator-activated receptor alpha (PPARalpha) signaling pathway (AID 651778; note: % of control where 0% means no effect)). Conditions: PathHunter PPARalpha complementation, chemiluminescence, 6 h; hits give high values.
Chain of Peroxisome proliferator-activated receptor alpha (Homo sapiens) (Q07869 whole entry, looked up): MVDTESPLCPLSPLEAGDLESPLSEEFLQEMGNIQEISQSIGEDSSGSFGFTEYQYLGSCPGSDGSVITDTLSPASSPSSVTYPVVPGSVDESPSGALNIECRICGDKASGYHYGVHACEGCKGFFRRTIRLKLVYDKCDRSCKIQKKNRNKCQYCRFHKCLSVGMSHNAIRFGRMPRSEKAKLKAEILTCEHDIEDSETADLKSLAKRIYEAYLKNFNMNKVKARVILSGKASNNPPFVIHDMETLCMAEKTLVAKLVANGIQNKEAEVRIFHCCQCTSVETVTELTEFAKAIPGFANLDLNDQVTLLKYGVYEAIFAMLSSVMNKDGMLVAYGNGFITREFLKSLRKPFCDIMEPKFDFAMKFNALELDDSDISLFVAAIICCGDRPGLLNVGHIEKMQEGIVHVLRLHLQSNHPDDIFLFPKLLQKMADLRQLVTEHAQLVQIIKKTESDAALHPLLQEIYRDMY
Summary of the method: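 Cells plated at 2,000/well and held overnight at 37 C, 5% CO2, then compound added by pin tool for 6 hr; after PathHunter detection reagent and 60 min at room temperature, chemiluminescence from enzyme complementation was read.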
For `C=C[C@@]1(C)CC(=O)[C@]2(O)[C@@]3(C)[C@@H](O)CCC(C)(C)[C@@H]3[C@H](O)[C@H](OC(C)=O)[C@@]2(C)O1`, the max response was 0.227%. `CN(C)C(=O)Nc1ccc(Cl)c(Cl)c1` gave a max response of 0.591%. With `CCCN(CCC)S(=O)(=O)c1ccc(C(=O)O)cc1` the max response was -6.45% and -0.148%. Compound `C#C[C@]1(O)CC[C@H]2[C@@H]3CCC4=Cc5oncc5C[C@]4(C)[C@H]3CC[C@@]21C` has a max response of -4.33%. `CCCCCCCCCCCCCC(=O)OC(C)C` was tested, and the max response was -1.44%. With `CCCCC(CC)COC(=O)c1ccc(N(C)C)cc1` (stereo not given) the max response was 0.44% and -4.46%. With `CCOc1ccc(NC(C)=O)cc1` the max response was -5.21% and -4.18%. `CCCCCCCC/C=C\CCCCCCCCN` was tested, and the max response was 0.202%. For `CCCCCCCCCCCCCCCCO`, the max response was 0.0651%. `COc1ccc(C(Cl)=C(c2ccc(OC)cc2)c2ccc(OC)cc2)cc1` gave a max response of -4.66%. `O=C(O)c1ccc(S(=O)(=O)N(Cl)Cl)cc1` was tested, and the max response was 7.46%. Work on `CC(C)(C)CC(C)(C)c1ccc(O)c(-n2nc3ccccc3n2)c1` yielded a max response of 12.6%. `CC1(C)OC[C@@H]2O[C@@]3(C(=O)O)OC(C)(C)O[C@H]3[C@@H]2O1` gave a max response of -1.9%. For `COc1ccc(C(=O)c2ccccc2)c(O)c1`, the max response was 1.86% and -0.894%. `C/C=C/c1ccc(O)c(OC)c1` was tested, and the max response was -4.52% and -2.32%.
